Assay results from ChEMBL document CHEMBL2218924, “A broad activity screen in support of a chemogenomic map for kinase signalling research and drug discovery” (Biochem J, 2013).

What was measured:
[1] = target: RAC-alpha serine/threonine-protein kinase (Homo sapiens) (UniProt P31749); conditions: at 1 µM
[2] = target: RAC-alpha serine/threonine-protein kinase (Homo sapiens) (UniProt P31749); conditions: at 10 µM

Sequence of RAC-alpha serine/threonine-protein kinase (Homo sapiens) (P31749 whole entry): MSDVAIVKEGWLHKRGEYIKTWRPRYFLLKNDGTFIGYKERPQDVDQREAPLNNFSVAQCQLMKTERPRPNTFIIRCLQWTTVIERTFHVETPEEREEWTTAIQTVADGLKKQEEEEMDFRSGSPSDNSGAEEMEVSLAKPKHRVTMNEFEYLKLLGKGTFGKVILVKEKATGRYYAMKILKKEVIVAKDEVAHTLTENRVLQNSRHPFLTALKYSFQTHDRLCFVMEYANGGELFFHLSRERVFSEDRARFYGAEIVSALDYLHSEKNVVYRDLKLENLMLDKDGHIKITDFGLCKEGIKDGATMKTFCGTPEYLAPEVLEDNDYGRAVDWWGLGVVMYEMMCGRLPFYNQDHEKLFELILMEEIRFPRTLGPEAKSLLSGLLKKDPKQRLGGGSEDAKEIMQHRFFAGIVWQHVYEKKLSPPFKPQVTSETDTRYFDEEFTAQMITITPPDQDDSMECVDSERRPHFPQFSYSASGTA

SMILES | residual activity [1] [%] | residual activity [2] [%]
CC(C)(C)c1nc2c3ccc(F)cc3c3c(=O)[nH]ccc3c2[nH]1 | 98 | 104
CO[C@H]1C[C@@H]2CC[C@@H](C)[C@@](O)(O2)C(=O)C(=O)N2CCCC[C@H]2C(=O)O[C@H]([C@H](C)C[C@@H]2CC[C@@H](O)[C@H](OC)C2)CC(=O)[C@H](C)/C=C(\C)[C@@H](O)[C@@H](OC)C(=O)[C@H](C)C[C@H](C)/C=C/C=C/C=C/1C | 105 | 98
Cc1cccc(-c2[nH]c(C(C)(C)C)nc2-c2ccc3c(c2)OCO3)n1 | 100 | 107
O=C1NC(=O)/C(=C/c2ccc3c(c2)OC(F)(F)O3)S1 | 102 | 111
Cn1c2ccccc2c2c3c(c4c5ccccc5n(CCC#N)c4c21)CNC3=O | 106 | 105
CCOc1cc2ncnc(Nc3cccc(Br)c3)c2cc1OCC | 101 | 109
COc1cc2ncnc(Nc3ccc(NC(=O)c4ccccc4)cc3)c2cc1OC | 105 | 110
Nc1nc(Nc2ccc(S(N)(=O)=O)cc2)nn1C(=O)c1c(F)cccc1F | 104 | 103
O=C1NC(=O)/C(=C\c2ccc3nccnc3c2)S1 | 106 | 108
O=C1NC(=O)c2cc(Nc3ccc(F)cc3)c(Nc3ccc(F)cc3)cc21 | 101 | 107
c1ccc2c(-c3ccncc3)c[nH]c2c1 | 103 | 104
COc1cccc(-c2cc(=O)c3ccccc3o2)c1N | 106 | 109
Cc1cc(Nc2nc(-c3ccccc3)nc3ccccc23)n[nH]1 | 113 | 101
COc1ccc(S(=O)(=O)N(CCO)c2ccccc2CN(C)C/C=C/c2ccc(Cl)cc2)cc1 | 116 | 112
O=C(Nc1cccc(Nc2nccc(Nc3cccc(C(F)(F)F)c3)n2)c1)C1CC1 | 103 | 104
NC(=O)c1ccc2[nH]c(-c3ccc(Oc4ccc(Cl)cc4)cc3)nc2c1 | 109 | 112
C[C@@H](N)[C@H]1CC[C@H](C(=O)Nc2ccncc2)CC1 | 88 | 76
COc1cc2ncnc(Nc3ccc(O)c(Br)c3)c2cc1OC | 107 | 105
O=C(CCCc1ccc(-c2ccccc2F)cc1)Nc1ccc(O)cc1 | 103 | 105
CCC(=O)Nc1ccc2ncnc(Nc3cccc(Br)c3)c2c1 | 99 | 106
CO[C@@H]1[C@H](N(C)C(=O)c2ccccc2)C[C@H]2O[C@]1(C)n1c3ccccc3c3c4c(c5c6ccccc6n2c5c31)C(=O)NC4 | 97 | 99
COc1ccc(Cl)cc1NC(=O)Nc1cc(C)nc2ccccc12 | 95 | 94
Oc1ccc(Nc2nc(-c3ccc(Cl)cc3)cs2)cc1 | 124 | 94

SMILES | residual activity [1] [%] | residual activity [2] [%]
CC(C)n1cnc2c(NCc3ccccc3)nc(NCCCO)nc21 | 107 | 110
COc1ccc(OC)c2c(=S)c3ccccc3[nH]c12 | 109 | 104
O=C1NC(=O)C(c2cn(CCCn3ccnc3)c3ccccc23)=C1Nc1ccccc1 | 104 | 102
CCN(CC)CCCCN1c2ccccc2Oc2ccc(Cl)cc21 | 104 | 104
CCCCc1c(-c2ccc(OC)cc2)[nH]c2nccnc12 | 118 | 106
O=c1c2ccccc2[nH]c(=S)n1CCN1CCC(=C(c2ccc(F)cc2)c2ccc(F)cc2)CC1 | 112 | 107
COc1ccc(CNC(=O)Nc2ncc([N+](=O)[O-])s2)cc1 | 116 | 106
CNc1cc2c(Nc3cccc(Br)c3)ncnc2cn1 | 98 | 98
Cn1cc(/C=C2\C(=O)Nc3ccc(S(N)(=O)=O)cc32)c2ccccc21 | 96 | 101
Nc1ncnc2[nH]nc(Nc3ccc(F)cc3)c12 | 111 | 109
Nc1n[nH]c2nnc(-c3c(-c4ccccc4)nn4ccccc34)cc12 | 111 | 99
c1ccc(-c2cnc(Nc3ccc(OCCN4CCCC4)cc3)s2)cc1 | 102 | 115
NC(=O)Nc1sc(-c2ccc(F)cc2)cc1C(N)=O | 114 | 109
Nc1ccc2ncnc(NCCc3ccc(Oc4ccccc4)cc3)c2c1 | 110 | 108
O=C1c2ccccc2-[n+]2ccc3c([nH]c4ccccc43)c21 | 108 | 107
O=C(Nc1cccc(Nc2cc(Nc3cccc(C(F)(F)F)c3)ncn2)c1)C1CC1 | 96 | 99
O=c1cc(-c2cccc3c2Sc2ccccc2S3)oc(N2CCOCC2)c1 | 99 | 103
COc1cc2c(cc1OC)-c1n[nH]c(Nc3cccc(F)c3)c1C2 | 107 | 107
COc1ccc(C(=O)Nc2sc3c(c2C(N)=O)CCCC3)cc1OC | 103 | 109
Oc1c2ccccc2c2c3c(cccc13)N=N2 | – | 110
CO[C@H]1[C@@H](OC)C[C@H](C)[C@@H](OC)C2=CC(=O)C=C(NC(=O)/C(C)=C/C=C/[C@H](OC)[C@@H](OC(N)=O)/C(C)=C/[C@@H]1C)C2=O | 112 | 114
Cn1nc2c3c(cccc31)C(=O)c1ccccc1-2 | 111 | 108
COc1ccc(CNc2nc(N(CCO)CCO)nc3c2ncn3C(C)C)cc1 | 118 | 111

SMILES | residual activity [1] [%] | residual activity [2] [%]
CC(C)n1cnc2/c(=N/c3cccc(Cl)c3)nc(NCCO)[nH]c21 | 111 | 109
Oc1ccc(-c2nc(-c3ccc(F)cc3)c(-c3ccncc3)[nH]2)cc1 | 113 | 112
NCCNc1ncc(C(N)=O)c(Nc2cccc(C(F)(F)F)c2)n1 | – | 112
COc1cc2ncnc(N3CCN(C(=O)Nc4ccc(Oc5ccccc5)cc4)CC3)c2cc1OC | 106 | 107
O=C1Cc2c([nH]c3ccc([N+](=O)[O-])cc23)-c2ccccc2N1 | 104 | 104
Nc1ncnc2c1c(-c1ccc(Oc3ccccc3)cc1)cn2C1CCCC1 | 105 | 111
O=Nc1c(-c2c(O)[nH]c3ccccc23)[nH]c2ccccc12 | 107 | 98
CC(=O)O/N=C1\C(=C2\C(=O)Nc3cc(Br)ccc32)Nc2ccccc21 | 115 | 109
O=C(c1ccccc1)c1ccc(N2CCOCC2)cc1O | 96 | 98
O=C1Nc2ccccc2/C1=C1/Nc2ccccc2/C1=N\OCCC(O)CO (stereo not given) | 113 | 101
N#C/C(=C\c1ccc(O)c(O)c1)C(=O)NCc1ccccc1 | 103 | 120
Cn1cnc2cc3c(Nc4cccc(Br)c4)ncnc3cc21 | 95 | 109
Cc1nc2cc3nc(-c4cccs4)cnc3cc2n1C | 100 | 105
Cc1nc(-c2ccccc2)c(-c2ccncc2)o1 | 110 | 102
COc1cc2nccc(Oc3ccc(NC(=O)Nc4cc(C)on4)c(Cl)c3)c2cc1OC | 97 | 101
O=C1NC(=O)c2c1c1c3ccccc3[nH]c1c1[nH]c3cc(Br)ccc3c21 | 103 | 106
Cc1ccc(NC2=CC(=O)c3sc(C)nc3C2=O)cc1 | 111 | 107
O=[N+]([O-])c1ccc(-c2nc(-c3ccc(F)cc3)c(-c3ccncc3)[nH]2)cc1 | 112 | 103
O=S(=O)(NCCNC/C=C/c1ccc(Br)cc1)c1cccc2cnccc12 | – | 22
CN(C)CCCn1cc(C2=C(c3c[nH]c4ccccc34)C(=O)NC2=O)c2ccccc21 | 103 | 104
Oc1n[nH]c2nnc(-c3c(-c4ccccc4)nn4ccccc34)cc12 | 105 | 111
CC[n+]1c(/C=C/N(C)c2ccccc2)n(-c2ccccc2)c2ccc(-c3nc4ccccc4s3)cc21 | 99 | 107
N#C/C(=C(\N)Sc1ccc(N)cc1)c1ccccc1C(F)(F)F | 112 | 108
